The panel holds about 79,000 compounds, 15% with a hit somewhere; the sample as a whole holds those more often. The source made the active and inactive calls. Cut-off read from the data, not from the text of the source: active = growth inhibition above about 70%; inactive = the rest.
Tests used:
[1] = NCI Yeast Anticancer Drug Screen. Data for the rad50 strain (AID 155);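 note: 0% = growth of vehicle-only cultures of the same strain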; settings: S. cerevisiae rad50 strain growth inhibition; at 50.0 µM; hits give high values
Summary of the method: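 A DNA repair-deficient yeast mutant serves as the test organism; compound-induced growth inhibition is calculated against vehicle-treated cells.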

[2] = NCI Yeast Anticancer Drug Screen. Data for the mec2-1 strain (AID 157); settings: S. cerevisiae mec2-1 strain, at 50.0 µM, hits give high values
Summary of the method: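 Using mec2-1 yeast: add compound, measure growth, express inhibition versus vehicle-treated cultures.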

[3] = NCI Yeast Anticancer Drug Screen. Data for the sgs1 mgt1 strain (AID 161);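 note: 0% = growth of cultures given vehicle only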; settings: S. cerevisiae sgs1 mgt1 strain, at 50.0 µM, hits give high values
Summary of the method: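 Percent growth inhibition was derived by comparing compound-exposed mutant yeast with vehicle-exposed cultures. The strain carries alterations in DNA damage repair.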

[4] = NCI Yeast Anticancer Drug Screen. Data for the cln2 rad14 strain (AID 165);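 note: 0% = growth equal to vehicle treated cultures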; settings: S. cerevisiae cln2 rad14 strain, at 50.0 µM, hits give high values
Summary of the method: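 Yeast strain cln2 rad14, bearing defects in cell cycle control and DNA repair, serves as the test system; values reflect growth inhibition compared with vehicle.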

[5] = NCI Yeast Anticancer Drug Screen. Data for the bub3 strain (AID 167); settings: S. cerevisiae bub3 mutant strain, at 50.0 µM, hits give high values
Summary of the method: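 Inhibition values come from growth of compound-treated mutant yeast normalised to vehicle-treated controls.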

[6] = NCI Yeast Anticancer Drug Screen. Data for the mlh1 rad18 strain (AID 175); settings: S. cerevisiae mlh1 rad18 strain growth inhibition; at 50.0 µM; hits give high values
Summary of the method: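 Steps: expose repair-defective yeast to compound; measure growth; express inhibition against vehicle-treated controls.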

Measured: growth inhibition

COc1ccc(CCl)cc1CCl
inactive: [1] -24.2% | [2] -62.8% | [3] -7.25% | [4] 5.85% | [5] -26.4% | [6] -43.7%

Cc1csc2sc3ccccc3[n+]12
inactive: [1] 5.75% | [2] -6.85% | [3] -0.5% | [4] -5.8% | [5] -11.9% | [6] -34.1%

CCOC12CC3C4=CCOC5CC(=O)N6c7ccccc7C1(CCN2C4)C6C53 (stereo unspecified)
inactive: [1] 15.8% | [2] -39.2% | [3] -9.45% | [4] 18.9% | [5] 9.05% | [6] -1.2%

O.O.[Cl][Pt+2][Cl].[NH-]CC[NH-]
inactive: [1] 23.6% | [2] 10.7% | [3] -2.15% | [4] 41.5% | [5] 16% | [6] 9.85%

C[N+](C)(C)CC1CCCC/C1=N\O (stereo unspecified)
inactive: [1] 23.2% | [2] 0.3% | [3] 9.75% | [4] 39% | [5] 8.6% | [6] 39.3%

N#CC(C#N)=Cc1ccc(F)cc1
inactive: [1] -6.85% | [2] 5% | [3] -18.7% | [4] -15.7% | [5] 16.1% | [6] -15.5%

CC(=O)NC1C([Se][As](C)C)OC(COC(C)=O)C(OC(C)=O)C1OC(C)=O (stereo unspecified)
inactive: [1] -15.2% | [2] -20.4% | [3] 23.6% | [4] -7.3% | [5] -2.95% | [6] -6.5%

CC(C)OP(=O)(OC(C)C)C(C)(C)O
inactive: [1] 2.8% | [2] 3.8% | [3] 12.9% | [4] 21.3% | [5] -1.35% | [6] -32.1%

CC1(C)N=C(N)N=C(N)N1c1ccc(OCCCOc2ccc(S(=O)(=O)F)cc2)cc1
inactive: [1] 35.1% | [4] -7.65% | [5] 31.5%
active: [2] 72.8% | [3] 89.1% | [6] 84.5%

COc1ccc(CC(C)=O)cc1OC
inactive: [1] -10.9% | [2] 6.8% | [3] 19% | [4] 36% | [5] -24.1% | [6] -5.9%

CCOC(=O)C(CC)(CC)C(=O)OCC
inactive: [1] -18.9% | [2] -2.3% | [3] -29.6% | [4] -38% | [5] -12.4% | [6] 4%

NC(=O)C(N)C(F)c1ccccc1 (stereo unspecified)
inactive: [1] -11.4% | [2] 2.85% | [3] -16.4% | [4] -13.6% | [5] -11.7% | [6] 16.8%

CN1CCC(O)(c2ccccc2)C(O)C1 (stereo unspecified)
inactive: [1] 11.2% | [2] 29.1% | [3] 23.5% | [4] 32.3% | [5] -4% | [6] 39.2%

CCC(C)OP(=S)(S)OC(C)CC.[Zn+2] (stereo unspecified)
inactive: [1] 1.8% | [2] 22.3% | [3] -6% | [4] -5.55% | [5] 25.2% | [6] -5.95%

CCCCCCCCCCOC(=O)c1ccccc1C(=O)OCCCCCCCCCC
inactive: [1] -22% | [2] -23.9% | [3] -13.8% | [4] 17.3% | [5] -11.2% | [6] -24.6%

[CH3][Sn]1([CH3])[O]C(=O)C(=O)[O]1
inactive: [1] 12.2% | [2] 19.4% | [3] 2.4% | [4] -26.8% | [5] -9.6% | [6] 7.8%

CCCCCCP(=O)(CCCCCC)CCCCCC (tested in a mixture with another compound)
inactive: [5] 62%
active: [1] 77.3% | [2] 83.6% | [3] 87.5% | [4] 78.6% | [6] 84.2%

C[C@]12CC[C@H]3[C@@H](CC=C4C=C(P(=O)(O)O)CC[C@@]43C)[C@@H]1CC[C@@H]2O
inactive: [1] -8.1% | [2] 5.2% | [3] -8.55% | [4] -56.3% | [5] -12.9% | [6] -10.1%

CCCOP(=O)(OCCC)C(=O)Nc1ccc(Br)cc1
inactive: [1] -25.7% | [2] 2.95% | [3] 6.25% | [4] -24.1% | [5] 25% | [6] -9.5%

O=C(/C=C/c1ccccc1)CCC1C(=O)NC(=S)NC1=O
inactive: [1] -4.05% | [2] 3.35% | [3] 27.2% | [4] 0.4% | [5] -17.1% | [6] -34.5%

CCCC[C@@H]1CCN2C[C@@H](O)[C@@H](O)[C@@H]2[C@H]1O
inactive: [1] -2.4% | [2] 5.65% | [3] -9.45% | [4] 11.7% | [5] 12.2% | [6] -12.9%

Cn1cc([N+](=O)[O-])c([N+](=O)[O-])c1
inactive: [1] -3.8% | [2] 2.5% | [3] -11.6% | [4] -74.8% | [5] -6.3% | [6] 0.85%

CC(Br)CN(CC(C)Br)c1ccc(-c2ccccc2)cc1 (stereo unspecified)
inactive: [1] 38.5% | [2] 30% | [3] 12.6% | [4] 35.7% | [5] 15.6% | [6] 21.7%

Cc1ccc(NC(=O)CCc2ccc(N3C(N)=NC(N)=NC3(C)C)cc2Cl)cc1S(=O)(=O)F
active: [2] 72.3%
inactive: [1] 54.6% | [3] 64.2% | [4] -5.25% | [5] -25.9% | [6] 15%

O=C(Cc1nc2ccccc2c(=O)n1-c1c(Cl)cccc1Cl)c1ccncc1
inactive: [1] 2.45% | [2] 7.95% | [3] 7.1% | [4] -25.6% | [5] -2.95% | [6] 18.9%

O=[N+]([O-])c1ccc(O)c(C=NCCN=Cc2cc([N+](=O)[O-])ccc2O)c1.[Zn+2]
inactive: [1] 15.4% | [2] 7% | [3] -6.05% | [4] -15.8% | [5] 1.1% | [6] 23.4%

OC1C2CCC1C(N1CCOCC1)CC2 (stereo unspecified)
inactive: [1] 0.25% | [2] 3.85% | [3] 8.05% | [4] -7.15% | [5] 18.5% | [6] 5.5%

O=NNc1cnc2ccccc2n1
inactive: [1] 48.5% | [2] -0.25% | [3] -9.75% | [4] -5.4% | [5] -38.2% | [6] 12.2%

O=[N+]([O-])c1cccc2ncccc12
inactive: [1] -2.95% | [2] -14.4% | [3] 18.4% | [4] -6.55% | [5] 17.7% | [6] 9.3%

O=C1C(F)=C(F)C(=O)C(F)=C1F
inactive: [1] 16.2% | [2] -4.75% | [3] 8.35% | [4] -2.85% | [5] 21.5% | [6] -1.7%

NC(Cc1ccc(Cl)cc1)c1nn[nH]n1 (stereo unspecified)
inactive: [1] -5.5% | [2] 1.25% | [3] -4.1% | [4] -22.4% | [5] 1.2% | [6] -7.7%

Cc1ccc(OP(=O)(Oc2ccc(C)cc2)Oc2ccc(C)cc2)cc1.Cc1ccc(OP(=O)(Oc2ccc(C)cc2)Oc2ccc(C)cc2)cc1.[Cl][Cr]([Cl])[Cl]
inactive: [1] -1.05% | [2] -3.05% | [3] -2.1% | [4] -7% | [5] 0.9% | [6] 4.45%

O=[N+]([O-])c1c(Cl)cc(Cl)c([N+](=O)[O-])c1Cl
inactive: [1] 15.6% | [2] 5.25% | [3] 17.1% | [4] 3.9% | [5] 2.85% | [6] 32.1%

CCOP(=O)(O)C1CCCC(C)[N-]1.CCOP(=O)(O)C1CCCC(C)[N-]1.CCOP(=O)(O)C1CCCC(C)[N-]1.[Ti+3] (stereo unspecified)
inactive: [1] 1.7% | [2] 0.1% | [3] -6.55% | [4] -24.1% | [5] -6.3% | [6] 2.6%

Nc1ccc(CCC(=O)Nc2ccc(S(=O)(=O)F)cc2)c(Cl)c1
active: [1] 82.9% | [2] 84% | [3] 85.3% | [4] 92% | [5] 92% | [6] 96.5%

N#CC(C#N)=Cc1ccccc1C(=O)O
inactive: [1] 14.9% | [2] 11.3% | [3] -12.3% | [4] 14.7% | [5] 7.15% | [6] -4.1%

CC(C)CCC1C(=O)NC(=O)NC1=O
inactive: [1] -0.2% | [2] -6.15% | [3] -15.4% | [4] 8.1% | [5] -4.05% | [6] -1.15%

CCN(CC)CCO
inactive: [1] -4.1% | [2] -4.9% | [3] -9.6% | [4] 7.05% | [5] 15.2% | [6] -23.6%

CCCCOC(N)=O
inactive: [1] -34.6% | [2] -11.6% | [3] 29.4% | [4] -19.9% | [5] 0.1% | [6] 0.3%

CCOP(=O)(CCN(C)C)OCC
inactive: [1] -6.45% | [2] 3.55% | [3] -4.4% | [4] -27.7% | [5] -7.9% | [6] -0.45%

COc1cc2c(c(OC)c1O)-c1ccc(OC)c(=O)cc1[C@@H](NC(=O)C(F)(F)F)CC2
inactive: [1] 14.5% | [2] 28.3% | [3] -3.25% | [4] 15.7% | [5] 7.9% | [6] 11.3%
